High-throughput results deposited in PubChem BioAssay by several laboratories.
SKKanGAS inh – SKKanGAS growth inhibition | S. pyogenes SKKanGAS, kanamycin growth, BacTiter-Glo, 6 h | inhibition, % at 7.5 µM | 300,000 tested, 1.3% active | AID 1662;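 active = mean replicate score, as percent of positive control median, at least 50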;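 note: strain carries kanamycin resistance gene driven by streptokinase promoter and grows in 40 µg/ml kanamycin; loss of luminescence reflects streptokinase promoter inhibition or plain growth inhibition; 0% = median of DMSO wells and 100% = positive control at its reference dose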
tim10-1 inh – tim10-1 yeast growth inhibition; S. cerevisiae tim10-1 ts strain growth, BacTiter-Glo, 24 h; inhibition, % at 20 µM; 330,000 tested, 2.2% active;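 active = inhibition of at least 40%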;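 note: mutant grown at 25 °C; 0% = DMSO wells with yeast and 100% = wells holding no yeast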
PfHsp90 set2 – growth inhibition of yeast expressing Plasmodium Hsp90; S. cerevisiae expressing PfHsp90, BacTiter-Glo ATP, 48 h; yeast lacking PDR1 and PDR3 efflux regulators; inhibition, % at 9.4 µM; 310,000 tested, 0.32% active; AID 504621;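 active = every replicate shows inhibition above about 80%, whatever the replicate mean, limit read from the data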;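 note: 0% = DMSO neutral controls and 100% = 20 µM radicicol positive controls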
NALP1 inh – inhibitors of NALP1 inflammasome in yeast; S. cerevisiae NALP1/ASC/caspase-1 growth, X-gal OD620, 72 h; inhibition, % at 10 µM; 280,000 tested, 0.61% active; AID 2071; in the data active = inhibition mostly above about 24%, no sharp cut-off; inactive = mostly below about 32%
TIM10 inh – inhibits growth of TIM10 yeast strain; S. cerevisiae TIM10 strain growth, BacTiter-Glo luminescence, 24 h; inhibition, % at 10 µM; 330,000 tested, 1.4% active; AID 463195;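 active = inhibition of 40% or more at the single tested concentration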;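 note: wild-type TIM10 isogenic control strain grown at permissive 25 °C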
tim23-1 inh – inhibits growth of tim23-1 mutant yeast; S. cerevisiae tim23-1 growth, BacTiter-Glo luminescence, 24 h; 330,000 tested, 1.3% active; AID 463212; inhibition, % at 20 µM;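 active = growth inhibition of the mutant yeast at or above 50%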;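 note: temperature-sensitive mutant grown at 25 °C; plate controls were DMSO-treated mutant yeast for no effect and medium wells lacking yeast for full effect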
* marks the source's active call; other numbers are inactive results; nt = no result given. Shown are actives, neighbours in structure and some others; about 4.8% of the full set was active somewhere.

SMILES | SKKanGAS inh | tim10-1 inh | PfHsp90 set2 | NALP1 inh | TIM10 inh | tim23-1 inh
Nc1nc(-c2ccccn2)nc(N)c1Cc1ccc(Cl)cc1Cl | 114* | -7 | 16 | 12 | -9 | 15
CCSc1nnc(NC(=O)c2ccc(Br)s2)s1 | 3 | 12 | -3 | 14 | 5 | 16
CC(C)CC1NC(=O)N(CC(=O)Nc2ccc(-c3ccccc3)cc2)C1=O (stereo not drawn) | nt | -3 | -5 | nt | 3 | 0
CCN=c1scc(-c2ccc3c(c2)NC(=O)CO3)n1N=C1CCCC1 | 11 | 11 | 2 | -6 | 12 | 33
COc1ccccc1CNC(=O)c1cc2ccccc2oc1=O | 7 | 11 | -68 | 28* | 8 | 12
COc1ccccc1OCc1ccc(C(=O)Nc2ccccc2F)cc1 | 1 | -10 | -26 | 14 | -12 | -22
O=C(Cc1ccccc1)N/N=C/c1cc(Br)cc(Br)c1O | 112* | 34 | -4 | -3 | 38 | 25
CC(C)(C)[C@@H]1CCC(=O)N(CC[C@H](Sc2ccccc2)c2ccccc2)CC1 | 79* | 27 | -2 | 17 | 26 | 23
Cc1nn(Cc2ccccc2Cl)c2sc(C(=O)Nc3ccccc3N3CCOCC3)cc12 | 60* | 18 | 6 | 27 | 22 | 4
COc1ccc(-c2csc3ncnc(N4CCN(c5ccccc5Cl)CC4)c23)cc1 | 55* | 16 | -24 | 7 | 1 | 18
CCn1c(O)c(N=NC(=O)CNC(=O)/C=C/c2ccccc2)c2ccccc21 | -7 | 18 | 8 | 12 | -1 | 14
COC(=O)C1CCN(C(=O)c2cc(OC)c(OC)c(OC)c2)CC1 | 8 | -3 | -22 | 6 | 5 | 3
Cc1ccc(C2N(c3ccc(F)cc3)C(=O)C3CCCN32)cc1 (stereo not drawn) | -3 | -12 | 12 | 44* | -1 | -6
NC(=O)c1nsc(C(=O)N(c2ccccc2F)C(C(=O)NCc2ccc(F)cc2)c2ccc(O)cc2)c1N (stereo not drawn) | 24 | -2 | -33 | 16 | -4 | -7
S=c1[nH]nc(C2CCCCC2)n1/N=C/c1c(Cl)cccc1Cl | 52* | 22 | -20 | -11 | 32 | 19
COC(=O)c1cccc(NC(=O)/C=C/c2ccc([N+](=O)[O-])cc2)c1 | 1 | -1 | 2 | 8 | 1 | -6
N/C(=N\OC(=O)/C=C/c1ccccc1Cl)c1cccnc1 | -6 | 14 | nt | -20 | 4 | 12
O=C(O)c1nc(Cl)c(Cl)c(N/N=C/c2ccccc2C(F)(F)F)c1Cl | 14 | 26 | 28 | 19 | 7 | 25
C[C@H](NC(=O)c1nc[nH]c1C(=O)N[C@@H](Cc1ccccc1)C(=O)OC(C)(C)C)C(=O)OC(C)(C)C | 7 | 20 | -20 | nt | 7 | 19
O=C1/C(=C/c2ccc([N+](=O)[O-])cc2)CCc2ccccc21 | 6 | 36 | nt | -2 | 32 | 40
O=C(NNC1=C(C(=O)C(F)(F)F)CCC1)c1cccc(O)c1 | 22 | -11 | -19 | -15 | -14 | -4
COC(=O)c1ccc(NC(=O)c2sc3nc(-c4ccccc4)cn3c2C)cc1 | 71* | 9 | 12 | 12 | -5 | 7
Cc1nnc(SCC2=C(C(=O)O)N3C(=O)C(NC(=O)C(C)n4nc(C(F)(F)F)cc4C)C3SC2)s1 (stereo not drawn) | 103* | 9 | 3 | 7 | 2 | 12
CC(OC(=O)Cc1n[nH]c(=O)c2ccccc12)C(=O)Nc1cc(Cl)cc(Cl)c1 (stereo not drawn) | 5 | 18 | -5 | nt | 4 | 18
COC(=O)/C=C1\C(=O)N(c2nc3ccc(OC)cc3s2)C(=S)N1c1ccc(F)cc1 | -9 | 24 | nt | 24 | 9 | 16
SMILES | SKKanGAS inh | tim10-1 inh | PfHsp90 set2 | NALP1 inh | TIM10 inh | tim23-1 inh
Cc1ccc(-c2nnnn2-c2ccc(C)cc2)cc1 | -14 | 33 | -22 | 6 | 27 | 45
COc1ccc(N2C(=O)CC(N3CCN(c4cccc(Cl)c4)CC3)C2=O)cc1 (stereo not drawn) | -4 | 14 | -2 | 4 | 4 | 31
Cc1ccc2c(c1)c1c(n2CC(O)Cn2nc(C)c(Br)c2C)C(=O)CCC1 (stereo not drawn) | -6 | -4 | -3 | 19 | 13 | -8
CCOC(=O)c1cnn(-c2nc(-c3ccccc3F)cs2)c1C(F)(F)F | 52* | 6 | nt | -1 | -1 | 16
COc1ccc([N+](=O)[O-])cc1NS(=O)(=O)c1ccc(C)cc1 | 10 | -1 | 6 | 5 | 20 | 35
C=C1C[C@H]2[C@@H]3CCc4cc(OC)ccc4[C@H]3CC[C@]12C | 76* | -6 | 19 | nt | 5 | 10
Cc1cc(Cl)c(OCCCn2ccnc2)c(Br)c1 | 0 | 24 | -8 | 50* | -13 | -1
CC(C)C[C@H](NC(=O)c1[nH]cnc1C(=O)N[C@@H](C)C(=O)OCc1ccccc1)C(=O)OC(C)(C)C | 20 | 19 | -14 | -2 | 23 | 35
CCCN1CCCc2cc(CN(CCCN3CCOCC3)C(=O)Nc3ccc(OCC)cc3)ccc21 | -5 | 15 | -9 | 45* | 15 | 8
COc1ccc(NC(=O)c2cc(-c3ccc(C)c(C)c3O)n[nH]2)cc1Cl | 57* | -2 | 17 | 12 | 19 | 25
S=C(Nc1ccccn1)Nc1ccccc1Cl | 15 | 6 | -16 | 18 | 27 | 28
Cc1cc(=O)oc2cc(Oc3ncccc3[N+](=O)[O-])ccc12 | -1 | -8 | -38 | 3 | -13 | -5
COc1ccc(C2c3c(ccc4ccccc34)Oc3ncn4nc(Cc5ccc(OC)c(OC)c5)nc4c32)cc1 (stereo not drawn) | 21 | 18 | nt | 25 | 7 | 26
CC1CCCC(C)N1c1nnc(NC(=O)c2cc(-c3ccc(Br)cc3)on2)s1 (stereo not drawn) | 51* | 9 | -2 | 20 | 9 | 20
O=C(Cn1nnc(-c2ccccc2)n1)N/N=C/c1cccc([N+](=O)[O-])c1O | 90* | 8 | -1 | -5 | -2 | 5
Cn1nc(C(=O)Nc2ccc(Br)cc2)cc1C(=O)Nc1ccc(Br)cc1 | 1 | 6 | 25 | 26 | -3 | 4
CCCCN(CC)S(=O)(=O)c1ccc(C(=O)Nc2nnc(-c3cccs3)o2)cc1 | 98* | 34 | nt | -6 | -3 | -1
CCOc1ccc(CN2CCN(CC(O)Cn3c4ccccc4c4ccccc43)CC2)cc1 (stereo not drawn) | 7 | -64 | 23 | 77* | -38 | -23
Cn1c(O)c(N=NC(=O)c2ccco2)c2ccccc21 | -9 | 10 | -2 | 36* | -2 | -2
Cc1ccc(C)c(S(=O)(=O)N2CCN(C(=O)c3cccn3C)CC2)c1 | -12 | 16 | -4 | nt | 8 | 17
CCCN(CCC)CCN1C(=O)C2C(C(=O)Nc3ccc(C)cc3)C3C=CC2(O3)C1C(=O)NC1CCCCC1 (stereo not drawn) | 3 | 4 | 9 | 18 | -12 | 12
CN(Cc1ccccc1Cl)C(=O)c1cnccc1C(F)(F)F | -3 | -8 | 10 | 7 | -10 | -7
O=C1NC(Cc2ccc(O)cc2)c2nc3ccc(Cl)cc3c(=O)n2-c2ccc(Cl)cc21 (stereo not drawn) | nt | -4 | nt | nt | 1 | -5
CCC(C(=O)OC)n1cnc2scc(-c3ccc(C)c(C)c3)c2c1=O (stereo not drawn) | -6 | 25 | -80 | 100* | 22 | 41
CC1C(=O)C(C)C(c2cc(Cl)ccc2O)NC1c1cc(Cl)ccc1O (stereo not drawn) | 74* | 27 | 13 | 10 | -5 | 37
O=C(Nc1ccc(N2CCN(Cc3ccccc3F)CC2)cc1)c1ccccc1[N+](=O)[O-] | -2 | 3 | -16 | 0 | -8 | 11
